High-throughput results from PubChem BioAssay.
Only some compounds are listed: those with a hit (about 6.1% of all), similar ones and a draw of the others.
Tau fil binding – tau filament binding; P10636; recombinant tau filaments, thioflavin S fluorescence, 15 h; filaments grown with octadecylsulfate alongside compound; Potency, µM (highest dose often 57.1 µM), for the others: at the highest dose activity change, negative = inhibition; actives 2% (n = 71,000); AID 596;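 further: actives lower thioflavin S fluorescence by blocking filaments or displacing dye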
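Quantitative HTS: thioflavine S signal from ODS-induced tau filaments, excited at 450 nm, emission 510 nm. Conditions: 1 uM tau, 30 uM ODS, 15 h at 37 C, pH 7.4.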
ERK AVP inh – vasopressin-driven ERK pathway inhibition; HEK293-V1b, vasopressin-stimulated pERK AlphaScreen; Potency, µM (doses to about 57.5 µM), inactives show at the highest dose activity, negative = inhibition, actives largely listed as inhibitors; actives 0.99% (n = 72,000); further: nearly all actives have a fitted effect of over 55% in size
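qHTS, compounds titrated on V1b-expressing HEK293 cells. Preincubation 30 min at 37C, vasopressin 25 nM for 5 min, lysis 10 min, bead incubation 5 hr at room temperature.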
15-hLO inh – blocks human 15-lipoxygenase activity; P16050; purified 15hLO-1, xylenol orange hydroperoxide absorbance; Potency, µM (top dose mostly 57.1 µM), inactives show at the top dose activity change, negative = inhibition, most hits filed as inhibitors; actives 1.4% (n = 74,000); AID 887; further: nearly all actives have a fitted effect of over 55% in size
Target sequence (P16050 whole entry, looked up): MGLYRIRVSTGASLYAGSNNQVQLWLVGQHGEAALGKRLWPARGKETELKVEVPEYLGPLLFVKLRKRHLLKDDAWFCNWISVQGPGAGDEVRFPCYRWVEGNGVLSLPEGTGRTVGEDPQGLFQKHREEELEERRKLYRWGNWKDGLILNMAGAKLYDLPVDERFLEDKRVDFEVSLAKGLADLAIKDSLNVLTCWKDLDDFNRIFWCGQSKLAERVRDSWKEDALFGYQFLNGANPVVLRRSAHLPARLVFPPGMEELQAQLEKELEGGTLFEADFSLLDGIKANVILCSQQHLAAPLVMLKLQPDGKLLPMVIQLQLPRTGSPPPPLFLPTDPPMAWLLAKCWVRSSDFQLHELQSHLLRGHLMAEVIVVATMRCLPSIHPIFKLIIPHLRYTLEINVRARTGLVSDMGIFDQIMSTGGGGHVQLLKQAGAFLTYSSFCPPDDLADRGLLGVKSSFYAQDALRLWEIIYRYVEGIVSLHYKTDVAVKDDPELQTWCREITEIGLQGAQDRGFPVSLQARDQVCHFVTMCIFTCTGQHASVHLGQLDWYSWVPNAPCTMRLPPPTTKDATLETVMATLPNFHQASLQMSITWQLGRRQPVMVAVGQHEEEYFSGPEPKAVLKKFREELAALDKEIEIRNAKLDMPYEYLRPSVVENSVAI
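Purified human 15hLO-1 (40 nM final) in 25 mM Hepes pH 7.5, 0.01% Triton X-100 was preincubated with compound 15 min at room temperature, then reacted 6 min with 50 uM arachidonic acid; hydroperoxide detected by Fe-XO, 573/405 nm absorbance ratio.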
PK Bst – modulators of Bacillus stearothermophilus pyruvate kinase; actives 1.2% (n = 51,000); purified pyruvate kinase, luminescence ATP production; ribose 5-phosphate activator present at AC10; AID 361; Potency, µM; in the data active means potency below about 11 µM; inconclusive means mostly about 12 µM to 25 µM;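 the screen sought inhibitors and activators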;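 further: scaled between full activation by ribose 5 phosphate and full inhibition by luteolin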
Hsp90 Hop PPI – changes Hsp90-Hop TPR2A binding signal, up or down; AlphaScreen TPR2A-His6 binding biotin-Hsp90 C-terminal peptide; Potency, µM (doses to about 57 µM), inactives show at the top dose activity change, negative = inhibition; actives 0.44% (n = 71,000); AID 595; active means well fitted curve in either direction with a large enough effect; inconclusive means small, poorly fitted or top-dose-only effect, or another doubt
Luciferase inh – blocks Photinus pyralis firefly luciferase activity; P08659; purified firefly luciferase, luminescence, 8 min; Potency, µM (titrated, usually from 57.1 µM), inactives show at the highest dose activity change, negative = inhibition, usual class: inhibitors; actives 2.2% (n = 72,000); further: nearly all actives have a fitted effect of over 40% in size
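Substrate buffer containing 10 uM ATP (pH 7.2 imidazole, Mg2+, KCl, detergent, BSA) is dispensed, compound pinned in, then luciferase/luciferin detector mix added. After 8 min at ambient temperature, light output is measured.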
* marks the source's active call; other numbers are inactive results; [ ] = another dose, or the depositor's remark. Unless noted, the call rests on the fitted dose curve; in most records, active means well fitted curve in the direction sought with a large enough effect; inconclusive means small, poorly fitted or top-dose-only effect, or another doubt; inactive means no such curve, though single readings can be large; an effect the other way counts as inactive or inconclusive. Unless noted, on the % scale 0 is the no-effect control and ±100 the full control effect; potency means the concentration at half of the fitted maximal effect.

For O=c1cc(-c2ccc(O)c(O)c2)oc2cc(O[C@@H]3O[C@@H](CO)[C@@H](O)[C@@H](O)[C@H]3O)cc(O)c12 the results were Tau fil binding inconclusive, Hsp90 Hop PPI -5.3% and Luciferase inh -2.3%[11.4 µM].
`Nc1c(O)cccc1C(=O)C[C@@H](N)C(=O)O` gave Tau fil binding 4.5%[25.6 µM], ERK AVP inh -1.1%[25.7 µM], 15-hLO inh -10.8%[25.6 µM], Hsp90 Hop PPI -2.8%[26 µM] and Luciferase inh 1.6%[25.5 µM].
Screening CCCCCCNC(=O)C(C#N)c1nc2ccccc2nc1N1CCCC1 (stereo not given) returned Tau fil binding -9.2%, ERK AVP inh -1.8%, 15-hLO inh 1.8%, PK Bst >57, Hsp90 Hop PPI -0.3% and Luciferase inh -34.6%.
CC(C)c1ccc(NC(=O)C2CC(=O)N=C(N)S2)cc1 (stereo not given) was read as Tau fil binding -10.5%, ERK AVP inh 1.2%, 15-hLO inh 25.1µM*, PK Bst >57, Hsp90 Hop PPI -4.7% and Luciferase inh -1.2%.
Screening O=C1OC2(c3ccc(O)cc3Oc3cc(O)ccc32)c2c1c(-c1ccccc1)c(-c1ccccc1)c(-c1ccccc1)c2-c1ccccc1 returned Tau fil binding inactive[11.4 µM], ERK AVP inh 12.8%[11.5 µM], 15-hLO inh 1µM*, Hsp90 Hop PPI inconclusive and Luciferase inh -4.2%[11.4 µM].
`CN(CC(=O)Nc1ccc2c(c1)OCCO2)S(=O)(=O)c1cccc2cccnc12` gave Tau fil binding -9.3%, ERK AVP inh -24.5%, 15-hLO inh 2.8%, Hsp90 Hop PPI -6.3% and Luciferase inh -16.6%.
`COc1cc(C2Nc3cccc4cccc(c34)N2)cc(OC)c1O` gave Tau fil binding 3.98µM*, ERK AVP inh 0.7%, 15-hLO inh 99.3%, PK Bst >57, Hsp90 Hop PPI -9.8% and Luciferase inh -13.5%.
`Cc1cc(OCCNCCO)cc(C)c1Cl` gave 15-hLO inh -7.4%.
For CCCNc1ncnc2c1cnn2-c1ccc(OC)cc1 the results were PK Bst inconclusive and Luciferase inh 7.94µM*.
Screening CCCn1c(C)nc2c(NC3CCN(Cc4ccccc4)C3)nc(C)nc21 (stereo not given) returned Tau fil binding 0.9%, ERK AVP inh -12.3%, 15-hLO inh 8.1% and Hsp90 Hop PPI 0.2%.
Cc1nc2sc(-c3ccccc3)cc2c(=O)n1-n1cccc1 was read as Tau fil binding 50.7%, ERK AVP inh -8.7%, 15-hLO inh -9.2%, PK Bst >57, Hsp90 Hop PPI -1.4% and Luciferase inh 20µM*.
Screening Cc1noc(C)c1-c1cc(Nc2ccccc2)ncn1 returned Tau fil binding -4.4%, ERK AVP inh inconclusive, 15-hLO inh -20.1%, Hsp90 Hop PPI 10.5% and Luciferase inh 0.6%[2.29 µM].
`COC(=O)c1ccc(C(NC(=O)OCc2ccccc2)/C(C)=C/[C@@H](C)C(=O)NCc2cc(F)cc(F)c2)cc1` (stereo not given in full) gave Tau fil binding 36.1%, ERK AVP inh 17.0%, 15-hLO inh -9.9% and Hsp90 Hop PPI 7.3%.
Cn1c(/N=C/c2c[nH]c3ccccc23)nc2ccccc21 was read as Tau fil binding 20.4%, ERK AVP inh -5.5%, 15-hLO inh -7.0%, PK Bst 0.3*, Hsp90 Hop PPI -11.8% and Luciferase inh 0.631µM*.
CC[C@@]1([N+](=O)[O-])C[C@H]2C=C[C@@H]1C2 was read as Tau fil binding -5.9%[11.4 µM], ERK AVP inh -1.8%[11.5 µM], 15-hLO inh -3.9%[11.4 µM], Hsp90 Hop PPI -2.7%[11 µM] and Luciferase inh -1.2%[11.4 µM].
Screening C[C@@](N)(C(=O)O)c1cccc(CC(=O)O)c1 returned Tau fil binding -18.4%, ERK AVP inh -0.1%, 15-hLO inh 3.1%[25.6 µM], Hsp90 Hop PPI -0.6% and Luciferase inh 1.8%.
For Cc1ncoc1C(=O)Nc1ccccc1C(N)=O the results were Tau fil binding -4.2%, ERK AVP inh 2.2%, 15-hLO inh 7.5%, PK Bst >57, Hsp90 Hop PPI 1.8% and Luciferase inh 0.0%.
CCc1ccc(CCC(=O)O)nc1 was read as Tau fil binding -0.6%[11.4 µM], ERK AVP inh -6.5%[11.5 µM], 15-hLO inh 2.3%[11.4 µM], Hsp90 Hop PPI -1.6%[11 µM] and Luciferase inh -1.0%[11.4 µM].
For O=C(CSc1nc2ccccc2s1)NC(=O)NCc1ccco1 the results were Tau fil binding 0.5%, ERK AVP inh -11.3%, 15-hLO inh inconclusive, PK Bst >57, Hsp90 Hop PPI -9.0% and Luciferase inh -1.2%.
O=c1ccc2cc3c([nH]c4ccc(Br)cc43)oc-2c1O was read as Tau fil binding 12.6µM*, ERK AVP inh -25.5%, 15-hLO inh 25.1µM*, PK Bst >57, Hsp90 Hop PPI -5.7% and Luciferase inh -3.4%.
O=C(Nc1ccc2c(c1)OCO2)c1cccc(S(=O)(=O)N2CCCC2)c1 was read as Tau fil binding 1.1%, ERK AVP inh 15.8µM*, 15-hLO inh -19.8%, PK Bst >57, Hsp90 Hop PPI -11.7% and Luciferase inh -22.9%.
`COc1ccccc1CN(Cc1cc2cc(C)ccc2[nH]c1=O)Cc1nnnn1Cc1ccco1` gave Tau fil binding 54.1%, ERK AVP inh -21.0%, 15-hLO inh 7.94µM*, PK Bst >57, Hsp90 Hop PPI -27.8% and Luciferase inh -15.9%.
COCC(=O)N1CCC2(CCCN(C(=O)Nc3ccc(OC)cc3)C2)CC1 was read as Tau fil binding 7.8%, ERK AVP inh 8.2%, 15-hLO inh 6.3%, Hsp90 Hop PPI 0.4% and Luciferase inh 2.0%[11.4 µM].
`COc1cccc(Nc2ncc3nc(C)c(=O)n(CCC#N)c3n2)c1` gave Tau fil binding 25.1µM*, ERK AVP inh inconclusive, 15-hLO inh 2.0%, Hsp90 Hop PPI -5.3% and Luciferase inh -0.5%[11.4 µM].
`Cc1cccc(CNc2nc(-c3ccoc3)nc3ccccc23)c1` gave Tau fil binding 15.8µM*, ERK AVP inh inconclusive, 15-hLO inh -11.9%, Hsp90 Hop PPI -6.2% and Luciferase inh 0.7%[2.29 µM].
`COc1cc(C2c3c(oc4ccccc4c3=O)C(=O)N2c2ccc(C)cn2)ccc1O` (stereo not given) gave Tau fil binding 12.6µM*, ERK AVP inh inconclusive, 15-hLO inh -5.9%, Hsp90 Hop PPI -9.6% and Luciferase inh -0.5%.
Screening C[C@]12CCC3c4ccc(O)cc4CCC3C1CCC2OC(=O)CCC1CCCC1 (stereo not given in full) returned ERK AVP inh 14.1% and 15-hLO inh -20.6%.
`O=S(=O)(c1ccc2c(c1)OCCO2)N1CCN(c2nc3ccccc3s2)CC1` gave Tau fil binding 12.9%, ERK AVP inh -25.2%, 15-hLO inh -10.9%, PK Bst >57, Hsp90 Hop PPI 0.6% and Luciferase inh 0.1%.
